PG9 Ab binder – PG9 antibody binding by small molecule; TR-FRET gp120-PG9 antibody binding; inhibition, % at 6.7 µM; hit rate 0.43% among 360,000; AID 624416; in the data active = inhibition above about 8.5%
SKN-1 inh – C. elegans SKN-1 inhibition; hit rate 0.49% among 360,000; inhibition, % at 21.8 µM; C. elegans VP596 Pgst-4::GFP/RFP ratio, acrylamide-induced, 24 h;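 active = interference check ratio from 0.5 to 1.5 plus GFP to RFP signal ratio inhibition reaching or exceeding a fixed threshold, cut at about 30% in these data, passing the limit was not always enough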
RAM network inh – yeast RAM network inhibition; S. cerevisiae dse1pr::URA3 reporter, 5-FOA growth OD615, 2 d; analog-sensitive cbk1-as2 kinase mutant strain; inhibition, % at 50 µM; hit rate 1.8% among 190,000; AID 868;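 active = inhibition above a set limit, 3 SD over mean compound inhibition, cut at about 8.4% in these data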;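 note: 0% = DMSO-only wells with no growth and 100% = 10 µM 1-NA-PP1 full growth; inhibition rescues growth on 5-FOA so higher OD means more RAM inhibition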
Rev-erbA mod – modulators of human Rev-erb alpha DNA binding; Rev-erbα–FITC-DNA binding, fluorescence polarization, 90 min; activity, % at 10 µM; P20393; hit rate 0.79% among 370,000;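 active = activity above about 14%, limit read from the data; passing the limit was not always enough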;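 note: 0% = DMSO wells with 35 nM protein and 100% = DMSO wells with 750 nM protein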
EP2 mod – modulates human prostaglandin E2 receptor EP2 signaling. P43116. EP2-expressing cells, cAMP HTRF FRET, PGE2 co-stimulation. induction, % at 25 µM. hit rate 0.83% among 260,000;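 active = compounds whose cAMP rise, as percent of the full-agonist control response, exceeds 60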;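 note: rat C6 glioma line stably carrying human EP2 under a CMV promoter; the protocol text gives 20 µM as final concentration; 100% = response of wells given 1 µM PGE2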
Target sequence (P43116 whole entry, looked up): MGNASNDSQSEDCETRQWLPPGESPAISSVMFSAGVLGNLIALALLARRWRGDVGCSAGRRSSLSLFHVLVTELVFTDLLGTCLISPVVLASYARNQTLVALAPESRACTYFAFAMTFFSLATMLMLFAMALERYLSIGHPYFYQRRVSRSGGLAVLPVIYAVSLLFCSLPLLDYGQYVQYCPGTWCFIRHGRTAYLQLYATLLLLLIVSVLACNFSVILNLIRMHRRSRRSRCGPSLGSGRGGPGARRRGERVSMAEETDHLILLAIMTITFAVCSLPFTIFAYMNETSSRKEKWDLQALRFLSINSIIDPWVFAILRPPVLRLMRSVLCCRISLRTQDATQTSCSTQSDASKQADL
EP2 antag – EP2 receptor (human) inhibition; C6 glioma cells expressing human EP2, cAMP TR-FRET; cells stimulated with saturating PGE2; P43116; inhibition, % at 25 µM; hit rate 0.52% among 260,000;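 active = percent inhibition above 40 after rounding to a whole number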;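 note: rat C6 glioma host cells with rolipram phosphodiesterase inhibitor present; the protocol text gives 20 µM as final concentration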
An asterisk follows results filed as active; / = no result shown. This is a sample that favours compounds with a hit; in the whole collection about 2.9% have one here.

SMILES | PG9 Ab binder | SKN-1 inh | RAM network inh | Rev-erbA mod | EP2 mod | EP2 antag
O=C(c1ccccc1-c1ccccc1)N1CCCC1c1nc(-c2cccnc2)n[nH]1 (configuration not stated) | / | / | / | / | -24 | 4
Cc1cc(C)nc(SCc2nnc(SCC(=O)Nc3ccc(F)cc3)n2Cc2ccco2)n1 | / | / | / | / | 15 | 8
Clc1ccc2c(N3CCC(CCC4CCN(c5ncnc6cc(Cl)ccc56)CC4)CC3)ncnc2c1 | / | / | / | / | 15 | 52*
O=C(Nc1scc(-c2ccccc2)c1C(=O)O)c1ccco1 | 0 | 3 | 2 | -1 | -12 | 7
CC1CCN(c2ncnc3ccccc23)CC1 | -2 | -30 | 1 | -4 | 9 | 9
Cc1ccc(-c2cc(N)c(=O)n(CC(=O)NCc3ccccc3F)n2)o1 | / | / | / | / | -13 | 7
COc1ccccc1-n1cc([C@@H]2C[C@H]3CN(c4ccccc4)C(=O)[C@]34CCCN24)cn1 | 1 | 40* | 0 | -2 | 26 | 3
COC(=O)c1ccc(N2CCCCC2)c(NS(=O)(=O)c2ccc(C)cc2)c1 | 0 | 1 | 11* | 5 | 40 | 6
CCOc1ccccc1-c1nc2cnccn2c1NCc1ccc2c(c1)OCO2 | / | / | / | / | 16 | 12
FC(F)(F)c1nc2ccccc2nc1N/N=C\c1ccccc1 | 2 | 37* | 1 | 1 | 26 | /
O=C(COC(=O)C1CCC1)Nc1ccc(Cl)cn1 | 2 | -4 | / | 4 | / | /
COc1ccc2c(c1)c1nc3ccccc3nc1n2CCCN1C(=O)c2ccccc2C1=O | -5 | -1 | 3 | -4 | 5 | 14
COc1ccc(-c2cc(-c3cccs3)c(C#N)c(SCC(=O)NC3CC3)n2)cc1 | / | / | / | / | -2 | 11
CC(C1CC1)N(Cc1ccccc1)C(=S)Nc1ccccc1Cl (configuration not stated) | 0 | -10 | 8.6* | 5 | 31 | 2
c1ccc(CSc2nccc(-c3ccco3)n2)cc1 | 1 | 43* | / | 0 | / | /
COCCCN1C(=O)C(O)=C(C(=O)c2cccs2)C1c1cccc(OC)c1 (configuration not stated) | / | / | / | / | -2 | 12
CCn1c(SCC(=O)OC2CCCCC2)nnc1C1CCCCC1 | / | / | / | / | 6 | 13
C=CCc1cc(CN2CCC(C(=O)c3cccnc3)CC2)cc(OC)c1OC | / | / | / | / | 72* | 8
COc1cc(NC(=O)C2CC(c3cccc(Br)c3)=NO2)c(OC)cc1Cl (configuration not stated) | / | / | / | / | -41 | 6
CCOc1cc(/C=C2/C(=O)NN(c3ccc(C(=O)OC)cc3)C2=O)ccc1OCC(=O)O | / | / | / | / | -65 | 12
O=C(NCCOc1ccc(F)cc1)c1ccccc1SCc1ccccc1 | 2 | 1 | 9.5* | 2 | -15 | 5
N/C(=N\OC(=O)COc1ccc(Cl)cc1Br)c1cccnc1 | 0 | 4 | 2 | 2 | -44 | 9
COc1ccc(-c2nc3n(c(=O)c2C#N)CCS3)cc1 | -1 | 4 | 2 | -1 | 23 | 6
Cc1ccc(NC(=O)CC(=O)Nc2ccc(C)c(C)c2)cc1C | 0 | 7 | / | 8 | / | /
COc1ccc(OC)c(S(=O)(=O)N2CCN(c3ccccc3)CC2)c1 | -1 | -6 | / | -5 | / | /
SMILES | PG9 Ab binder | SKN-1 inh | RAM network inh | Rev-erbA mod | EP2 mod | EP2 antag
N#C/C(=C\c1cccnc1)c1ccc(Br)cc1 | -2 | 44* | / | -5 | -2 | 12
COc1ccc(OC)c(-c2cc(C(=O)N3CCn4cccc4C3C(C)C)[nH]n2)c1 (configuration not stated) | / | / | / | / | -55 | 11
Cn1ccsc1=NC(=O)c1ccc(OC(F)(F)F)cc1 | -1 | 51* | / | -2 | / | /
C=CCn1c(SCC(=O)Nc2sccc2C(N)=O)nc2ccc(Cl)cc2c1=O | -2 | 11 | 1 | 3 | -44 | 23
Cn1c(=O)c2c(ncn2CN2CCN(Cn3cnc4c3c(=O)n(C)c(=O)n4C)CC2)n(C)c1=O | / | / | / | / | 6 | 46*
C[C@H](Cn1nnc2ccccc21)NC(=O)c1cnccn1 | / | / | / | / | -9 | 8
COc1cccc(C2NC(=S)NC(C)=C2C(=O)Nc2cc(Cl)ccc2C)c1OC (configuration not stated) | / | / | / | / | -31 | 11
CCn1c(SCC(=O)N2CCCC(C)C2)nnc1-c1ccco1 (configuration not stated) | -3 | 2 | / | -1 | 71* | 8
CCCn1c(N)c(C(c2ccc(C(=O)OC)cc2)N2CCN(c3ccccc3)CC2)c(=O)[nH]c1=O (configuration not stated) | 3 | -6 | 0 | 0 | 5 | 10
Cc1c(CN(Cc2ccc(F)cc2)C2CC(C)(C)NC(C)(C)C2)cnn1C | / | / | / | / | -25 | 6
CCCc1cc(C(=O)OC)c(NC(=O)OCC)s1 | / | 6 | 1 | -2 | 63* | 1
CCOC(=O)C1CCCN(C(=O)Cn2sc3nc(C)cc(C)c3c2=O)C1 (configuration not stated) | / | 1 | 1 | / | -15 | 115*
O=C(O)CCc1ccc(-c2ccccc2)n1NC(=O)c1ccco1 | -2 | 39* | 2 | 0 | 26 | 9
COC(=O)c1cc2c(C)c(C)c3ccccn3c-2c1C(=O)OC | 4 | 13 | 1 | -7 | -7 | 25
COC(=O)[C@H]1CN(C(=O)c2n[nH]c(=O)c3ccccc23)C[C@@H]1c1ccc(F)cc1 | / | / | / | / | -63 | 8
Fc1ccc(-c2nc3ccc(Cl)cn3c2Cc2ccsc2)cc1 | 0 | 40* | / | -3 | / | /
COc1cccc(/C=N/NC(N)=S)c1OCc1ccccc1Cl | -1 | 9 | 8.8* | 5 | 36 | 5
CC/C(=N/Nc1cccc(Cl)c1)c1cnnc(SC)n1 | 0 | 2 | 9.0* | -20 | -3 | 6
O=c1[nH]c(SCc2cccc(F)c2)nc2c1CCCC2 | 2 | 5 | 2 | -1 | 41 | 9
COc1ccc(CNC(=O)COC(=O)c2n[nH]c3ccccc23)cc1 | -1 | 0 | 10* | 2 | -25 | 6
O=C(C[C@@H]1C=Cc2ccccc2N1C(=O)c1ccccc1)c1ccccc1 | / | / | / | / | 38 | 59*
CCc1cc2cc3c(cc2nc1SCC(N)=O)OCCO3 | / | / | / | / | -30 | 11
CC(C)Cc1cc(C(=O)N2CCN(Cc3ccco3)C[C@@H]2C(C)C)no1 | / | / | / | / | -54 | /
O=C(CSc1nc(-c2ccco2)cc(C(F)(F)F)n1)Nc1ccc2c(c1)CCC2 | -3 | 7 | 8.5* | 0 | 13 | 14
COc1ccc(C=C(c2nc3ccccc3s2)c2nc3ccccc3s2)cc1O | -1 | 7 | 9.2* | -1 | 29 | 20
O=C(O/N=C/C1=C(Cl)c2ccccc2CC1)c1ccc(F)cc1 | -1 | 6 | 9.5* | -2 | 7 | 12

High-throughput results: PubChem, several laboratories
